This test deals with MELK. As to conditions: concentration: 1 μM,replicates: in singlicate; n = 1.
Turning to `C[C@@H](Oc1cc(-n2cnc3cc(-c4ccncc4)ccc32)sc1C(N)=O)c1ccccc1Cl` [GSK479719], the “%Inh” value amounted to 0%.

Turning to `COc1cc2c(Nc3ccc(NC(=O)c4ccccc4)cc3)ncnc2cc1OCCCN1CCOCC1` [GSK301329], the “%Inh” value turned out to be 4%.

`Cc1cccc(-c2nc(Nc3ccncc3)c3sccc3n2)n1` [GW869641]: the “%Inh” value was 36%.

For `Cl.Cl.NC[C@H](CC1CCCCC1)NC(=O)c1ccc(-c2ccnc3[nH]ccc23)s1` [GSK1581428], the “%Inh” value is 96.4%.

For `Cc1ccc(Nc2ccnc(Nc3ccc4c(c3)CS(=O)(=O)C4)n2)cc1O.Cl` [GW579362], the “%Inh” value is 0%.

With `CCOC(=O)N1CCC(n2cnc(-c3ccc(F)cc3)c2-c2ccnc(N)n2)CC1` [SB-219952], the “%Inh” value is given as 0%.

Turning to `CS(=O)(=O)c1cccc(CNc2nc(Nc3ccc4c(c3)[C@@H]3C[C@@H]4CNC3=O)ncc2C(F)(F)F)c1`, the “%Inh” value is given as 5%.

Take `O=C(Nc1ccc(Oc2ccc3nc(NC(=O)C4CC4)cn3n2)c(F)c1)c1cccn(-c2ccccc2)c1=O`: the “%Inh” value came out at 18%.

With `Cc1ccc(C(=O)Nc2ccc(Oc3ccc4nc(NC(=O)C5CC5)cn4c3)c(F)c2)c(=O)n1-c1ccccc1`, the “%Inh” value is listed as 37%.

As to `CCN1CCN(CCCC(=O)Nc2n[nH]c3nc(-c4ccc(O)cc4)c(Br)cc23)CC1` [SB-731579], the “%Inh” value stood at 0%.

In the case of `COC(=O)c1cccc(NC(=O)NC2CCN(c3ccnc(Nc4cc(OC)c(OC)c(OC)c4)n3)C2)c1` (stereo not drawn) [GSK1379767], the “%Inh” value is 0%.

In the case of `Cn1cc(-c2cccc3c(N)c(C(N)=O)nnc23)cn1`, the “%Inh” value is given as 16%.

The record behind these values is paper PMC5540273 (PLoS ONE, 2017).
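Also: KINOMEscan kinase panel screen.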
